Activity calls are given as the source filed them. Calls come from the whole dose curve; as a rule, active = well fitted curve in the direction sought with a large enough effect; inconclusive = small, poorly fitted or top-dose-only effect, or another doubt; inactive = no such curve, though single readings can be large or run the other way.
Experiment: Cellular Toxicity (caspase-3) HUV-EC-C (AID 656)
Conditions: HUV-EC-C cells, caspase-3 activation (apoptosis), vehicle = 0, 100 µM tamoxifen = 100%; series mostly up to 92.2 µM; caspase-3 activation: at the top concentration
Text: NIH Chemical Genomics Center [NCGC]
NIH Molecular Libraries Screening Centers Network [MLSCN]
National Institutes of Environmental Health Sciences [NIEHS]
National Toxicology Program [NTP]
We have developed a 1536-well cell-based assay for quantitative high throughput screening (qHTS) against a number of cell lines to determine in vitro caspase 3/7 of small molecules. This particular assay uses the HUV-EC-C cell line which is derived from normal human vascular endothelial cells.
NCGC Assay Protocol Summary:
The Caspase-Glo 3/7 assay (Promega) is a homogeneous method to measure caspase-3 and caspase-7 activities in cultured cells. The quantitation of caspase 3/7 activity is based on the cleavage of a peptide-aminoluciferin substrate. After caspase cleaves the substrate the free aminoluciferin is liberated and serves as the substrate of luciferase, which generates the light. The luminescent signal is proportional to amount of caspase 3/7 activity present.
Using the Caspase-Glo 3/7 assay, the amount of caspase 3/7 activity was measured in the HUV-EC-C cell line with complete culture medium following compound treatment for 16 hours. The assay was performed in opaque white 1536-well plates. In the screen, tamoxifen and doxorubicin were used as positive controls. Library compounds were measured for their ability to cause the activation of caspase 3/7 in the cell line, as reflected by an increase in luminescence signal, in a concentration-dependent manner. Data were normalized to the controls for basal activity (DMSO only) and 100% stimulation (100 uM tamoxifen). AC50 values were determined from concentration-response data modeled with the standard Hill equation.
qHTS protocol for caspase 3/7 assay in HUV-EC-C cell line
[Step] [Parameter] [Value] [Description]
1. Reagent; 5 uL; 1000 HUV-EC-C cells/well
2. Time; 5 hr; 37 °C incubation
4. Controls; 23 nL; Tamoxifen 0.23 uM to 100 uM & doxorubicin 7.0 pM to 100 uM
5. Time; 16 hr; 37 °C incubation
6. Reagent; 5 uL; Caspase-Glo 3/7 reagent
7. Time; 20 min; Room Temperature
8. Detection; Luminescence; Viewlux plate reader
Keywords: caspase 3/7, apoptosis, HUV-EC-C cell line, luminescence, NTPHTS, NTPHTS_NCGC, NIEHS, EPA, DSSTox, MLSMR, MLSCN, NIH Roadmap, qHTS, NCGC
For C=CC(=O)NCNC(=O)C=C, the “caspase-3 activation” value was -1.35% (inactive). For COc1ccc(C(c2ccc(OC)cc2)C(Cl)(Cl)Cl)cc1, the outcome was “inactive”. For CN(C)[C@@H]1C(=O)C(C(N)=O)=C(O)[C@@]2(O)C(=O)C3=C(O)c4c(O)cccc4[C@@](C)(O)[C@H]3[C@H](O)[C@@H]12, the “caspase-3 activation” value was -2.31% (inactive). In the case of OCCCBr, the “caspase-3 activation” value is reported as 3.89% (inactive). In the case of O=C(O)COc1ccccc1, the “caspase-3 activation” value is reported as 14.8% (inactive). In the case of CC(=O)[O][Hg][c]1ccccc1, the “caspase-3 activation” value is reported as -10.5% (inactive). In the case of CCCCC(CC)COC(=O)c1ccccc1C(=O)OCC(CC)CCCC (stereo unspecified), the “caspase-3 activation” value is reported as -8.13% (inactive). With CCOCCOC(C)=O the “caspase-3 activation” value was -0.974% (inactive). In the case of O=[N+]([O-])c1c2ccccc2cc2ccccc12, the “caspase-3 activation” value is reported as 5.25% (inactive). With Nc1ccc(Cl)cc1 the “caspase-3 activation” value was -0.7% (inactive). In the case of Cc1cc(O)ccc1Cl, the “caspase-3 activation” value is reported as 1.31% (inactive). For O=[N+]([O-])c1c(Cl)c(Cl)cc(Cl)c1Cl, the “caspase-3 activation” value was 0.195% (inactive). For COC(C)(C)CCCC(C)C/C=C/C(C)=C/C(=O)OC(C)C (stereo unspecified), the “caspase-3 activation” value was 0.376% (inactive). For CN(C)NC(=O)CCC(=O)O, the “caspase-3 activation” value was -5.91% (inactive). For Nc1ccc(Cl)cc1N, the “caspase-3 activation” value was -10.3% (inactive). In the case of CC(C)(O)C(=O)Nc1ccc([N+](=O)[O-])c(C(F)(F)F)c1, the “caspase-3 activation” value is reported as -2.12% (inactive). With O=S(=O)(c1ccc(Cl)cc1)c1ccc(Cl)cc1 the outcome was “inactive”. With CCCCOC(=O)c1ccccc1C(=O)OCc1ccccc1 the “caspase-3 activation” value was -3.76% (inactive). For Nc1ccc(Sc2ccc(N)cc2)cc1, the “caspase-3 activation” value was -2.77% (inactive). In the case of CCOP(=O)(NC(C)C)Oc1ccc(SC)c(C)c1 (stereo unspecified), the “caspase-3 activation” value is reported as -3.11% (inactive). For CCCCCCCCc1ccc(O)cc1, the “caspase-3 activation” value was -3.63% (inactive). With O=[N+]([O-])c1cc([N+](=O)[O-])c2ccccc2c1 the “caspase-3 activation” value was -0.545% (inactive). With c1cc2ccc3cccc4ccc(c1)c2c34 the “caspase-3 activation” value was -0.541% (inactive). In the case of O=C(O)C(Cl)Cl, the “caspase-3 activation” value is reported as 1.84% (inactive). In the case of C1CCC(NC2CCCCC2)CC1, the outcome is reported as “inactive”. In the case of Nc1ccc([N+](=O)[O-])cc1, the “caspase-3 activation” value is reported as -0.189% (inactive).

Source: PubChem BioAssay (NCATS)
